Assay results from PubChem BioAssay (NCI).
Compounds without any hit were thinned out: in the full panel of roughly 83,000, 20% have a hit.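 In brief: 96-well plates, 48 h treatment, single concentration, percent growth endpoint.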 A number with no mark means an inactive call. Activity calls are given as the source filed them. The calls were made as follows: active = growth percent below 10; inactive = the rest.

Legend:
Assay in all cases: NCI-60 one-dose screen, 48 h (100 = growth as untreated, 0 = no growth, -100 = all killed)
Conditions in all cases: 10 µM unless noted
NCI-H23 lung = system: NCI-H23 lung
NCI-H226 lung = system: NCI-H226 lung
HOP-62 NSCLC = system: HOP-62 NSCLC
NCI-H460 lung = system: NCI-H460 lung
HOP-92 NSCLC = system: HOP-92 NSCLC
NCI-H522 lung = system: NCI-H522 lung
A549/ATCC NSCLC = system: A549/ATCC NSCLC
786-0 renal = system: 786-0 renal
COLO 205 colon = system: COLO 205 colon
DU-145 prostate = system: DU-145 prostate
K-562 leukemia = system: K-562 leukemia
MALME-3M melanoma = system: MALME-3M melanoma
MDA-MB-231 breast = system: MDA-MB-231 breast
RXF 393 renal = system: RXF 393 renal
SF-268 CNS = system: SF-268 CNS
SF-295 CNS = system: SF-295 CNS
SF-539 CNS = system: SF-539 CNS
UACC-257 melanoma = system: UACC-257 melanoma
M14 melanoma = system: M14 melanoma
NCI-H322M lung = system: NCI-H322M lung

Compound	growth (NCI-H23 lung)	growth (NCI-H226 lung)	growth (HOP-62 NSCLC)	growth (NCI-H460 lung)	growth (HOP-92 NSCLC)	growth (NCI-H522 lung)	growth (A549/ATCC NSCLC)	growth (786-0 renal)	growth (COLO 205 colon)	growth (DU-145 prostate)	growth (K-562 leukemia)	growth (MALME-3M melanoma)	growth (MDA-MB-231 breast)	growth (RXF 393 renal)	growth (SF-268 CNS)	growth (SF-295 CNS)	growth (SF-539 CNS)	growth (UACC-257 melanoma)	growth (M14 melanoma)	growth (NCI-H322M lung) [%]
COc1ccc(C(O)c2cc3c(N)c(C(=O)Nc4cccc(Cl)c4)sc3nc2C)cc1 (stereo not drawn)	37.8%	29.5%	26.6%	1.28% (active)	74%	14.6%	21.2%	31.5%	3.71% (active)	8.86% (active)	10.7%	41%	20.2%	-10.9% (active)	28.9%	9.76% (active)	2.14% (active)	47.1%	21.3%	–
C/C(C=O)=C\c1ccc2c(c1)OCO2	102%	85.2%	108%	118%	104%	99.9%	105%	107%	118%	108%	113%	127%	121%	98.3%	110%	104%	106%	109%	121%	–
C=C(CO)[C@@H]1CC[C@]2(COC3CCCCO3)CC[C@]3(C)[C@H](CC[C@@H]4[C@@]5(C)C=C(C=O)C(=O)C(C)(C)[C@@H]5CC[C@]43C)[C@@H]12 (stereo partly drawn)	-63.6% (active)	-54.3% (active)	-86.8% (active)	-73.1% (active)	-92.5% (active)	-80.5% (active)	-77.4% (active)	-91.2% (active)	-60.2% (active)	-98% (active)	-60.7% (active)	-78.4% (active)	-58.4% (active)	-86.2% (active)	-83.2% (active)	-89.5% (active)	-90.1% (active)	-64.4% (active)	-65.5% (active)	–
CCCCn1sc(=O)n(Cc2ccc(CNC(=O)OCc3ccc4c(Cl)cc(Cl)c(O)c4n3)cc2)c1=O	75.3%	73.2%	40.4%	26.5%	74.5%	69.9%	48.7%	67.9%	98.1%	58.5%	42.9%	73%	84.4%	74.3%	67.1%	34.5%	78%	97.6%	60.7%	–
Cc1ccc(C)c2c1C(O)(C#Cc1ccccc1)c1ccccc1C2(O)C#Cc1ccccc1 (stereo not drawn)	92.4%	89.9%	75.1%	23.8%	3% (active)	57.2%	47.5%	70.5%	48.4%	87%	22.2%	39.2%	77%	64.5%	56.5%	4.71% (active)	56.8%	63%	58.9%	–
CCN(CC)CCOc1nc2c3ccc(Cl)cc3nn2c2ccccc12	34.5%	47.1%	42.3%	11.4%	-3.36% (active)	27.9%	16.3%	23.6%	4.4% (active)	26.4%	1.82% (active)	35.8%	21.3%	7.71% (active)	44.6%	29%	17.8%	16.1%	44.5%	–
C#CC#CC#CC#CC#CC#CC#CC#CCC1OCC(COC(=O)O[C@@H](C(=O)O[C@H]2C[C@@]3(O)[C@@H](OC(=O)c4ccccc4)[C@@H]4[C@]5(OC(C)=O)CO[C@@H]5C[C@H](O)[C@@]4(C)C(=O)[C@H](OC(C)=O)C(=C2C)C3(C)C)[C@@H](NC(=O)c2ccccc2)c2ccccc2)O1 (stereo partly drawn)	35.2%	37.6%	30.4%	5.88% (active)	58.2%	24.3%	18.7%	32.1%	12.6%	6.68% (active)	12.6%	41.9%	20%	-9.54% (active)	34.4%	4.59% (active)	-0.927% (active)	53%	-22% (active)	–
CC1CN=C(c2cccc(-c3ccc(-c4ccccc4)o3)c2)N1 (stereo not drawn)	27.6%	30%	39.9%	-25.5% (active)	-13.1% (active)	-64.5% (active)	12.2%	-43.6% (active)	-82.6% (active)	37.4%	-38.2% (active)	-85.2% (active)	-51.5% (active)	-67.8% (active)	3.07% (active)	-49.1% (active)	-72.2% (active)	-58.5% (active)	-67.2% (active)	–
COc1ccc(Cl)cc1Nc1nc(C(F)(F)F)ccc1C(=O)N/N=C/c1ccccc1Cl	16.9%	17.3%	18.3%	4.25% (active)	-47.7% (active)	-13.9% (active)	10.9%	11.8%	-59.5% (active)	14.6%	2.37% (active)	11%	-7.46% (active)	0.498% (active)	13.6%	-12.1% (active)	-7.07% (active)	2.7% (active)	15.2%	–
CC(=O)N/C(=C1/OC(C(O)C(O)C(O)CO)CN1C)[P+](c1ccccc1)(c1ccccc1)c1ccccc1 (stereo not drawn)	106%	97.6%	–	108%	101%	93.5%	102%	102%	107%	105%	97.6%	90.5%	103%	97%	102%	100%	97.6%	104%	99.7%	–
Cc1cc2nc(-c3c(-c4ccc(F)cc4)nc4sccn34)[nH]c2cc1C	94%	97.5%	–	106%	86.1%	85%	95.6%	86.3%	105%	94.3%	94.1%	106%	102%	93.2%	90.8%	92.5%	98.2%	109%	99.5%	99.7
CNC(=O)c1c(NC(=O)c2ccc(C(C)(C)C)cc2)sc2c(CN(C)C)c(O)ccc12	27%	95%	8.39% (active)	-72.5% (active)	19%	75.9%	17.7%	-76.9% (active)	-68.5% (active)	24.7%	-29.3% (active)	-88.9% (active)	-44.8% (active)	36.2%	3.83% (active)	-80.6% (active)	-71.1% (active)	-56.4% (active)	-72.3% (active)	–
CC/C=C\C/C=C/C=C1/C(=O)C=C[C@@H]1C/C=C\CCCC(=O)OC	24.9%	55.7%	36.1%	76.2%	42.4%	-32.3% (active)	80.8%	-15% (active)	14.1%	40.1%	2.34% (active)	35%	4.18% (active)	32.9%	21.9%	81.8%	26.8%	66.5%	32.1%	–
Cc1ccc(/C=C/C(=O)c2ccc(NC(=O)CSc3nc4c([nH]3)c(=O)n(C)c(=O)n4C)cc2)c(C)c1	57.9%	47.2%	20.4%	24.5%	-35.2% (active)	32.5%	33.6%	36%	84.8%	40.1%	55.9%	58.7%	5.32% (active)	-3.94% (active)	46.2%	47.6%	55.1%	62%	56.8%	–
COc1ccc(-c2ccc(=O)oc2C#Cc2cc(OC)c(OC)c(OC)c2)cc1O	44.2%	51.7%	-28.1% (active)	-4.6% (active)	51.4%	4.45% (active)	28.7%	11.8%	47.2%	-4.48% (active)	0.484% (active)	48%	30.4%	-13.2% (active)	20.5%	-20.6% (active)	-28.7% (active)	35.7%	-44.5% (active)	–
CC(C)c1ccc(-n2c(=S)[nH]c3sc4c(c3c2=O)CCC(=O)C4)cc1	36.2%	84.9%	33.9%	30.3%	-6.71% (active)	6.26% (active)	71.1%	102%	92.7%	104%	56.7%	88.7%	68.3%	48.9%	28.7%	21.1%	23.3%	75.3%	60.4%	–
